Compound activity deposited in PubChem BioAssay by National Center for Advancing Translational Sciences (NCATS).
An excerpt weighted towards active compounds, which were near 1.3% of everything screened.
gsp antagonist – antagonizes gsp, the McCune-Albright syndrome mutation; gsp-mutant cells, cAMP HTRF, 30 min; Potency, µM (series often up to 76.9 µM), hits mostly inhibitors; 340,000 compounds, 0.4% hits; calls by dose curve; cell line not stated here;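 also: intracellular cAMP measured with PDE inhibitor Ro 20-1724 present during compound exposure; nearly all actives have a fitted effect of over 65% in size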
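Cells, 2000/well, grown 16–24 h in DMEM 10% FBS with 0.5 mg/ml G418, then compounds plus […] (300 uM addition stock), 30 min at 37C. cAMP read by HTRF (cAMP-d2 and anti-cAMP antibody-K in lysis buffer) after 30 min RT.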
RXFP1 agonist – agonists of human relaxin receptor RXFP1. HEK293T-RXFP1 cAMP TR-FRET, 30 min; response scale: percent of porcine relaxin response, buffer zero. Potency, µM (doses to about 57.5 µM), most hits filed as activators. 370,000 compounds, 0.3% hits. AID 2676; active = well fitted activation curve with a large enough effect; inconclusive = small, poorly fitted or top-dose-only effect; also: nearly all actives have a fitted effect of over 60% in size
Target sequence (Q9HBX9 whole entry, looked up): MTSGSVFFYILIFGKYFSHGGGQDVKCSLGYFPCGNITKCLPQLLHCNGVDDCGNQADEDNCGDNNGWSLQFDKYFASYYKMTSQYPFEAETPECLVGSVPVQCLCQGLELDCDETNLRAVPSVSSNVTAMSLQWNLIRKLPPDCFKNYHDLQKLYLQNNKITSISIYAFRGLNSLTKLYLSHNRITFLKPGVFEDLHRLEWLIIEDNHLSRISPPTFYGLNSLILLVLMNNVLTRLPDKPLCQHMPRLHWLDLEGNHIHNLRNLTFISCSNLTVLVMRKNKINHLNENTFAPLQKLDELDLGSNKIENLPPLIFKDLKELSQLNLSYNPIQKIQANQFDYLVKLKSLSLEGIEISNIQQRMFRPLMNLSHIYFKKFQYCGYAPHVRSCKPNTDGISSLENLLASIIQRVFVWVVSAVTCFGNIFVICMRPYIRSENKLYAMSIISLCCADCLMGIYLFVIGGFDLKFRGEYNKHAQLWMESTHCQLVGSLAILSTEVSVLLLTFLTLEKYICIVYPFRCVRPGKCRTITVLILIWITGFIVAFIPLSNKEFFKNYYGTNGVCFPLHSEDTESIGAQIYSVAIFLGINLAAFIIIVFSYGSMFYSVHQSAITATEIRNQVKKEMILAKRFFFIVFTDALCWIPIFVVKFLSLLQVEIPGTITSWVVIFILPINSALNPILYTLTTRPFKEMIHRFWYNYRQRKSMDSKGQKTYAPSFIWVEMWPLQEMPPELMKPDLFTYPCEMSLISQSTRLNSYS
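HEK293T cells stably expressing RXFP1 were pretreated with the PDE4 inhibitor Ro 20174, exposed to compounds for 30 min at 37C, lysed, and cAMP was read by TR-FRET. Data normalized to buffer (basal) and 29 nM porcine relaxin (100%).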
gsp ag – agonists of gsp mutant (McCune-Albright syndrome). gsp mutant cells, cAMP HTRF, 30 min. Potency, µM (highest dose often 76.9 µM), usual class: activators. 340,000 compounds, 0.13% hits. AID 624287; active = well fitted activation curve with a large enough effect; inconclusive = small, poorly fitted or top-dose-only effect, or another doubt; inactive = no such curve, though single readings can be large or run the other way; cell line not stated here;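 also: phosphodiesterase inhibitor Ro 20-1724 added with compounds to block cAMP breakdown; nearly all actives have a fitted effect of over 60% in size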
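Cells stably selected in G418 were plated at 2000/well, grown 16-24 hr, then given compounds in DMSO with the PDE inhibitor […] (300 uM solution added) for 30 min at 37C; cAMP was read by HTRF.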
RXFP1 antagonist – RXFP1 (human) relaxin receptor antagonism. 350,000 compounds, 0.59% hits. activity change, negative = inhibition, % at 57.5 µM. Q9HBX9. HEK293-RXFP1, relaxin-stimulated cAMP HTRF, 30 min; hits give low values;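 active = activity change of -60% or lower, but not beyond a set lower limit; inconclusive = change between -60% and -40%, or beyond the set limit; inactive = change above -40%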
Akt phos inh – blocks phosphorylation of Akt; Neuro2A IGF-stimulated pAkt S473 HTRF, 20 min; hits give low values; activity change, % for hits at 50 µM; 360,000 compounds, 0.32% hits; AID 651550; in the data active = activity change below about -80%; inconclusive = mostly about -51% to -80%
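Single-point screen (50 µM final compound) in Neuro2A cells stimulated 20 min with 6 nM IGF at 37 deg C. After lysis, Ser473-phosphorylated Akt read by HTRF (ex 330 nm, em 615/665 nm) as the 665/615 ratio.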
Of the large screens only hits and unclear results are named; the others gave an inactive call.

COc1ccc(N2C(=O)C(Cl)=C(N(CCO)Cc3ccccc3)C2=O)cc1	Akt phos inh -112%
Cc1sc2ncnc(N3CCC(C(=O)Nc4ccc(OC(F)F)c(Cl)c4)CC3)c2c1C	gsp antagonist 28µM (no result: RXFP1 agonist)
O=C(NCC(O)CO)c1c(I)c(C(=O)NCC(O)CO)c(I)c(N(CCO)C(=O)CO)c1I (stereo not given)	none (no result: gsp antagonist, RXFP1 agonist, gsp ag, Akt phos inh)
COCC(C)Nc1ncnc2c1cnn2-c1ccc(C)c(C)c1 (stereo not given)	none (no result: gsp antagonist, gsp ag, Akt phos inh)
CN(C)S(=O)(=O)c1ccc(N2CCCC2)c(C(=O)OCC(=O)N2CCN(c3ccccc3)CC2)c1	none
CCn1c(SCC(=O)NCc2ccc(C)cc2)nnc1-c1ccncc1	none
COc1ccc(-c2nc(CN3CCC(C(=O)NCCCN4CCN(c5ccccc5F)CC4)CC3)c(C)o2)cc1OC	none (no result: gsp antagonist, gsp ag, Akt phos inh)
O=C(NC(Cc1c[nH]c2ccccc12)C(=O)Nc1ccc(F)c([N+](=O)[O-])c1)c1cccs1 (stereo not given)	none
COc1cc(S(=O)(=O)NC2CCCCC2)ccc1Cl	Akt phos inh -119%
CCc1ccc(-c2nc3ccc(Br)cc3c(C(=O)O)c2C)s1	RXFP1 agonist 7.1µM, gsp ag inconclusive
O=C(c1ccc(C#Cc2ccccc2)o1)N1CCN(c2ccccn2)CC1	gsp antagonist 35µM
COc1ccc2sc(N(Cc3cccnc3)C(=O)c3ccc4c(c3)OCCO4)nc2c1	none (no result: gsp antagonist, gsp ag, Akt phos inh)
COc1cc(CN2CCc3nc(N4CCN(c5ccccn5)CC4)ncc3C2)cc(OC)c1OC	RXFP1 antagonist -79 (no result: gsp antagonist, gsp ag, Akt phos inh)
CCCn1c(N)c(C(=O)COC(=O)c2c(C)noc2C)c(=O)n(C)c1=O	RXFP1 agonist inconclusive, gsp ag 5µM
O=C(COC(=O)c1n[nH]c2ccccc12)Nc1ccc(Cl)cc1[N+](=O)[O-]	RXFP1 antagonist -75
C[C@H]1CN([C@@H](C)CO)C(=O)c2cc(Br)cnc2O[C@H]1CN(C)C(=O)c1cccnc1	gsp ag 32µM (no result: gsp antagonist, RXFP1 agonist)
COc1ccc(-n2c(=O)c3c(c4cc(OC)ccc4n3C)n(Cc3c(F)cccc3Cl)c2=O)cc1	none (no result: gsp antagonist, gsp ag, RXFP1 antagonist, Akt phos inh)
COc1ccc(CCNS(=O)(=O)c2ccc(N3CCCC3=O)cc2)cc1	none (no result: RXFP1 agonist)
CCOC(=O)C1(Cc2cccc(Cl)c2)CCCN(C(=O)c2ccnn2C)C1 (stereo not given)	none
COc1ccc(N(CC(C)C)S(=O)(=O)c2nnc(NC(=O)c3cccs3)s2)cc1	none (no result: gsp antagonist, gsp ag, Akt phos inh)
CCC1(C)Cc2c(sc3nc(SC)[nH]c(=S)c23)CO1 (stereo not given)	RXFP1 agonist 25µM, gsp ag inconclusive
O=C(OCC#CCNc1nnc(-c2cccc3ccccc23)o1)c1cccs1	none (no result: gsp antagonist, gsp ag, RXFP1 antagonist, Akt phos inh)
COc1ccc(C(=O)NCC(=O)Nc2ccc(F)cc2)cc1OC	none
CCOC(=O)C(=O)/C(C#N)=C/Nc1ccc(F)cc1	none
CCOC(=O)c1sc(NCCNc2nc(C)c(C(=O)OCC)s2)nc1C	gsp ag inconclusive, Akt phos inh -112%
CCOC(=O)c1ccc(NC(=O)c2sc3nc(N4CCOCC4)c4c(c3c2N)CCCC4)cc1	gsp ag 18µM (no result: Akt phos inh)
COc1ccc(-c2nn(C)c3sc(C(=O)N4CCN(c5cccc(C)c5C)CC4)cc23)cc1OC	RXFP1 agonist inconclusive (no result: gsp antagonist, gsp ag, Akt phos inh)
CC(=O)N1CCc2cc(CNS(=O)(=O)c3ccc(Cl)s3)ccc21	none (no result: gsp antagonist, gsp ag, Akt phos inh)
Cc1ccc(Cl)cc1N1CCN(C(=O)C2CCN(S(=O)(=O)c3cccnc3)CC2)CC1	gsp antagonist inconclusive
COc1ccc(-n2c(Cc3cccs3)nnc2SCC(=O)Nc2ccc3c(c2)OCCO3)cc1	gsp antagonist 32µM
COc1ccc(OCC(=O)NNc2c3ccccc3nc3ccccc23)cc1	gsp antagonist 31.6µM
CC(=O)NCCNc1nc2c(-c3cccc(C)c3)nnn2c2ccccc12	none
Cc1ccc(C2=Nc3ccccc3N=C(c3ccco3)C2)c(O)c1	gsp antagonist inconclusive, gsp ag inconclusive, Akt phos inh -125%
Cc1noc(C)c1COc1ccccc1C(=O)N(C)Cc1ccc(F)cc1	none
CCC(=O)Nc1nn(C)c2nc3c(C)cccc3cc12	Akt phos inh -113%
